Assay results from PubChem BioAssay (NCI).
“And” between values parts separate entries of the source, which are not always exact repeats. Equal entries are not always repeated. About 79,000 compounds went through this panel and 15% of them were active in at least one assay; those are over-represented in the sample as a whole. No stated cut-off is given here; in the data, active means growth inhibition above about 70%; inactive means the rest.

Key:
[1] = NCI Yeast Anticancer Drug Screen. Data for the rad50 strain (AID 155);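 further: 0% = growth of vehicle-only cultures of the same strain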; settings: S. cerevisiae rad50 strain growth inhibition; at 50.0 µM; stronger effect = higher value
Method in brief: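 Inhibition values express reduced yeast growth in compound-treated cultures relative to vehicle-treated controls.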

[2] = NCI Yeast Anticancer Drug Screen. Data for the mec2-1 strain (AID 157); settings: S. cerevisiae mec2-1 strain, at 50.0 µM, stronger effect = higher value
Method in brief: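 Yeast mec2-1 mutant treated with compound. Readout: growth inhibition vs vehicle controls.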

[3] = NCI Yeast Anticancer Drug Screen. Data for the sgs1 mgt1 strain (AID 161);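 further: 0% = growth of cultures given vehicle only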; settings: S. cerevisiae sgs1 mgt1 strain, at 50.0 µM, stronger effect = higher value
Method in brief: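 Genetically altered yeast, compound exposure, growth inhibition relative to vehicle.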

[4] = NCI Yeast Anticancer Drug Screen. Data for the cln2 rad14 strain (AID 165);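 further: 0% = growth equal to vehicle treated cultures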; settings: S. cerevisiae cln2 rad14 strain, at 50.0 µM, stronger effect = higher value
Method in brief: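 cln2 rad14 yeast strain; compound exposure; growth inhibition read vs vehicle controls.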

[5] = NCI Yeast Anticancer Drug Screen. Data for the bub3 strain (AID 167); settings: S. cerevisiae bub3 mutant strain, at 50.0 µM, stronger effect = higher value
Method in brief: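 Steps: expose the mutant yeast strain to compound; grow alongside vehicle-treated cultures; measure growth; express inhibition against the vehicle cultures.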

[6] = NCI Yeast Anticancer Drug Screen. Data for the mlh1 rad18 strain (AID 175); settings: S. cerevisiae mlh1 rad18 strain growth inhibition; at 50.0 µM; stronger effect = higher value
Method in brief: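 Yeast w/ defined DNA-repair lesions; compound exposure; growth vs vehicle controls → % inhibition.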

Measured: growth inhibition

CCCCCCCCCCCC(=O)Nc1ccccc1
inactive: [1] -22.6% and -29.2% | [2] -4.05% and -16.9% | [3] 1.2% and -18.3% | [4] -31.7% and -71% | [5] 24.8% and -9.7% | [6] 14.4% and -31.1%

COC1C(OC(C)=O)CC(=O)OC(C)C/C=C/C=C\C(O)C(C)CC(CC=O)C1OC1OC(C)C(OC2CC(C)(O)C(OC(=O)CC(C)C)C(C)O2)C(N(C)C)C1O (stereo unspecified)
inactive: [1] -0.2% and -2.9% | [2] -10.4% and -25.7% | [3] -22.6% and -34% | [4] -4.95% and 4.75% | [5] -27.1% and -30.9% | [6] -2% and -6.85%

CC(=O)OCC1OC(Sc2nc(-c3ccc(Cl)cc3)c(C#N)c(=O)n2C2OC(COC(C)=O)C(OC(C)=O)C(OC(C)=O)C2OC(C)=O)C(OC(C)=O)C(OC(C)=O)C1OC(C)=O (stereo unspecified)
inactive: [1] 8.9% and 6.85% | [2] 7.4% and -3.8% | [3] 9.7% and -9.1% | [4] -18.6% and -12.2% | [5] 9.75% and -7.95% | [6] 2.8% and -46.5%

CCN1C(=O)C=CC1=O
inactive: [1] 3.4% and -19.9% | [2] -2.55% and 13.7% | [3] 11.8% and -8.5% | [4] 6.8% and -30% | [5] 8.8% and -25.5% | [6] 3.55% and -15.4%

COC1OC2COCOC2C(O)C1O (stereo unspecified)
inactive: [1] 16.4% and 11.6% | [2] 17.1% and 7.85% | [3] 10.9% and 1.8% | [4] -53.6% and -34.5% | [5] 14.9% and 8.8% | [6] -4.9% and 5.65%

C/C=C(\Br)C(=O)O
inactive: [1] -8.1% and 24.1% | [2] -10.7% and -5.4% | [3] 1.7% and 0.25% | [4] -10.1% and -19.2% | [5] -15.1% and 5.8% | [6] 9.25% and 12.8%

CC1(C)Nc2ccccc2C(c2ccccc2)=NC1=O
inactive: [1] -2.7% and 4.8% | [2] -17.1% and -15.2% | [3] -7% and 0.85% | [4] -5.75% and -0.25% | [5] -4.7% and -4.6% | [6] 12.7% and 13.3%

OC1COCOC1C1OCOCC1O (stereo unspecified)
inactive: [1] 11.2% and -5.6% | [2] -2.7% and -8.35% | [3] 2.3% and 19.4% | [4] -18.2% and -29% | [5] -1.9% and -4.2% | [6] -5.6% and -0.85%

O=C(O)c1cc2ccccc2c(=O)[nH]1
inactive: [1] -2.25% and 29.4% | [2] 4.55% and 10.8% | [3] -6.9% and 21.9% | [4] 0.8% and 12.2% | [5] 0.9% and 4.45% | [6] 2.4% and -6.55%

CC(=O)c1c(-c2cccc3ccccc23)c(C#N)c(=S)n(C2OC(CO)C(O)C(O)C2O)c1C (stereo unspecified)
inactive: [1] -18.7% and 15.5% | [2] 12.1% and 15% | [3] 2.25% and 32% | [4] 12.3% and 28.2% | [5] 21.1% and 32.1% | [6] 1.55% and 44.9%

CCOC(=O)C(CC(C(=O)OCC)C(=O)OCC)C(=O)OCC
inactive: [1] -21.1% and -11.8% | [2] -15.1% and -16.2% | [3] -6.3% and -20.6% | [4] 10.7% and -16.1% | [5] 10.8% and -12.5% | [6] -25.1% and -9.15%

COc1cc(C)c2c(ccc3ccccc32)n1
inactive: [1] 24.6% and 23.9% | [2] 19.5% and 24.4% | [3] 16.5% and 11.2% | [4] -9.35% and 21.9% | [5] 10.2% and 16.4% | [6] 61.2% and 18.9%

c1ccc([P+](Cc2ccccc2C[P+](c2ccccc2)(c2ccccc2)c2ccccc2)(c2ccccc2)c2ccccc2)cc1
inactive: [1] -15% and 20.1% | [2] -20.9% and 6.8% | [3] -5.3% and 7.25% | [4] -8.25% and 14.8% | [5] 1.6% and 7.8% | [6] -50% and 12.3%

CC(=O)OC1CCC2(C)C(CCC3(C)C2CCC2C4=CC(C)(C)CCC4(C)CCC23C)C1(C)C (stereo unspecified)
inactive: [1] 14.1% and -0.45% | [2] 10% and -9.7% | [3] -10.7% and -1.75% | [4] 13.4% and -3.6% | [5] 10.6% and -4.15% | [6] 20.1% and 7.15%

Nc1ncnc2c1nc(N1CCCCC1)n2C1OC(CO)C(O)C1O (stereo unspecified)
inactive: [1] 27.9% and -5.55% | [2] 12.2% and -0.15% | [3] 9.9% | [4] -38% and -43.2% | [5] 3.5% and -5.1% | [6] 2.6% and -7.85%

COC(=O)/C=C\C(=O)O
inactive: [1] -4.95% and 5.05% | [2] -4.85% and -16.4% | [3] -1.75% and -2.6% | [4] -15.7% and -17.2% | [5] 3.35% and -23.7% | [6] 14.2% and 8.65%

CC(CCC(=O)O)(c1ccc(O)cc1)c1ccc(O)cc1
inactive: [1] 10.4% and -8.8% | [2] -0.85% and -15.6% | [3] -12.8% and -51.6% | [4] -44.4% and -33.4% | [5] -2.7% and -17.2% | [6] 22.8% and -15.6%

CCCCOC(=O)c1ccc(O)cc1
inactive: [1] 25.4% and 23% | [2] -2.95% and -1.8% | [3] 8.7% and -6.55% | [4] 3.55% and -11.2% | [5] 8.75% and 33.6% | [6] 23.4% and 48%

Nc1nc(N)c2ncn(C3OC(CO)C(OC4OC(CO)C(O)C(O)C4O)C(O)C3O)c2n1 (stereo unspecified)
inactive: [1] -0.55% and -12.2% | [2] 12.8% and 7.45% | [3] 2.45% and -27.6% | [4] -2.65% and -19.2% | [5] 1.8% and -17.8% | [6] 22.3% and -10.3%

Cc1ccc(S(=O)(=O)NC(CCC(=O)O)C(=O)O)cc1 (stereo unspecified)
inactive: [1] -11.2% and -4.6% | [2] -22.7% and 7.2% | [3] 0.15% and 0.2% | [4] -6.75% and -12.2% | [5] 21.1% and 6.9% | [6] -12.4% and 9.75%

CC(=O)O[C@@H]1C[C@H](C)CC[C@H]1C(C)C
inactive: [1] 5.85% and 0.6% | [2] -9.8% and -2.35% | [3] -3.05% and -3.7% | [4] 5.8% and 23% | [5] 4.5% and -1.45% | [6] -3.4% and -0.8%
